Data taken from PubChem BioAssay (NCATS).
Results filed as inconclusive are left out. A call without a number means that no potency is given here. Activity calls are given as the source filed them. Unless noted, the call rests on the fitted dose curve; in most records, active means well fitted curve in the direction sought with a large enough effect; inconclusive means small, poorly fitted or top-dose-only effect, or another doubt; inactive means no such curve, though single readings can be large; an effect the other way counts as inactive or inconclusive.

Columns and labels:
[1] = qHTS for compounds that reverse cellular toxicity of Amyloid beta (A-beta) peptide in yeast: LOPAC Validation Assay (AID 720559)
Method in brief: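 Rescue of A-beta toxicity was scored as yeast growth by 600 nm absorbance after 48 hr at 30 C with compound. Normalization used DMSO (negative) and equimolar ferric chloride plus clioquinol (positive).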

[2] = qHTS for Activators of Parkin Expression: LOPAC Validation Assay (NLuc Reporter) (AID 720572)
Method in brief: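 Compound effects on Parkin promoter activity were measured as NanoLuc luminescence after 24 h at 37 C. The neuronal reporter line also carried FLuc, which was read first. LOPAC compounds were tested at 7 concentrations, with normalization to DMSO (0%) and positive control (100%).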

[3] = qHTS for Activators of Parkin Expression: LOPAC Validation Assay (FLuc Reporter) (AID 720573)
Method in brief: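 FLuc signal from Parkin-promoter coincidence reporter neuronal cells, normalized to DMSO and positive control (100%). Cells (1,500/well) pre-incubated 24 h, then exposed to LOPAC compounds in 7-point dose response for 24 h at 37 C, 5% CO2.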

[4] = target: Tyrosine-protein kinase Yes (Homo sapiens) (UniProt P07947); assay: qHTS for small molecule inhibitors of Yes1 kinase: Primary Screen (AID 686947); further: nearly all actives have a fitted effect of over 60% in size; further: potency means the concentration at half of the fitted maximal effect
Tyrosine-protein kinase Yes (Homo sapiens), sequence (P07947 whole entry, looked up): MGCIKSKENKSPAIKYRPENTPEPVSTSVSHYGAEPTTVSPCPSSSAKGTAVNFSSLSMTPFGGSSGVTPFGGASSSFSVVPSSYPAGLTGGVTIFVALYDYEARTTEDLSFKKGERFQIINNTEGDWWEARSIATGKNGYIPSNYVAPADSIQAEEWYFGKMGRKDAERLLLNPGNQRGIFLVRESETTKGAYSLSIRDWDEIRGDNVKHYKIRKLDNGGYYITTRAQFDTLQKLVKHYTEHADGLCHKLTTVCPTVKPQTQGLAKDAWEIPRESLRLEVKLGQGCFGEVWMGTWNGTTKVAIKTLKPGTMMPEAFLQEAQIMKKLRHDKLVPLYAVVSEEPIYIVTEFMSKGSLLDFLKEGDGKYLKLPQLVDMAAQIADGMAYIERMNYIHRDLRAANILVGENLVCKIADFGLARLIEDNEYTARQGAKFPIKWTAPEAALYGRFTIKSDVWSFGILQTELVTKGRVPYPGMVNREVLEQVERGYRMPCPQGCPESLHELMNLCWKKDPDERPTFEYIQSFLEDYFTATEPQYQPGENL
Method in brief: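 ADP-Glo luminescence reports ADP formed by 4 nM Yes1 phosphorylating poly(E4Y) (0.3 mg/mL) with 0.1 mM ATP for 60 min at room temperature, following 20 min compound preincubation; normalised between DMSO wells with and without enzyme.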

[5] = qHTS for small molecule inhibitors of Yes1 kinase: Counter Assay (AID 686950);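 further: no kinase present so only ADP-Glo detection of a fixed ADP amount is tested; luminescence from ADP-Glo reporting ADP in a fixed ATP and ADP mixture; series mostly up to about 77 µM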
Text: The Src family of non-receptor protein tyrosine kinases contains nine members, including Yes1, Src, Fyn, Lyn, and […]. These kinases have important roles in a variety of cellular functions, such as cell proliferation, survival, and differentiation. Src, the most well characterized member of this family, has been previously identified as a proto-oncogene. […] In melanoma, it has been shown that Yes1, and not other family members, such as Src, is functionally involved in the malignant phenotype. Additionally, a recent study examining the downregulation of Yes1 by shRNA found significant effects on cell survival/growth for basal-like and Her2-positive breast cancers. Despite the potential for Yes1 to be a target for the above-described cancers, there are very few reports on the identification of potent and selective inhibitors of Yes1 kinase. Antagonists of Yes1 would further elucidate Yes1 biology and help to confirm whether Yes1 is a viable target for therapeutic intervention in a variety of cancers.
A compound that inhibits Yes1 could be important for the treatment of various cancers in which Yes1 is highly expressed and can also be used as a tool compound to help further elucidate Yes1 biology. To that end, we have developed a sensitive HTS biochemical assay for Yes1 activity. This assay was screened against several small compound libraries to look for modulators of activity. The cherrypicked compounds were screened against this counter assay, which evaluates whether the compounds have any effect on the ADP-Glo detection kit. Compounds that show inhibition in this assay have interference with the detection system. […]
Two microliter of buffer (columns 1-48) are dispensed into Greiner, white solid-bottom 1536-well assay plates. […] The amount of ADP is then quantified by the ADP-Glo Kit (Promega, Madison, WI). First, 2 uL of the first kit reagent is added, and the reaction is incubated for 45 minutes; then, 4 uL of the second kit reagent are added and the reaction is incubated for 30 minutes at which time the luminescence is read on a Viewlux plate reader (Perkin-Elmer, Waltham, MA). […]

[6] = target: Nuclear receptor ROR-gamma (Homo sapiens) (UniProt P51449); assay: qHTS assay for small molecule antagonists of the retinoid-related orphan receptor gamma (ROR-gamma) signaling pathway (AID 651802); further: nearly all actives have a fitted effect of over 60% in size; further: potency means the concentration at half of the fitted maximal effect
Nuclear receptor ROR-gamma (Homo sapiens), sequence (P51449 whole entry, looked up): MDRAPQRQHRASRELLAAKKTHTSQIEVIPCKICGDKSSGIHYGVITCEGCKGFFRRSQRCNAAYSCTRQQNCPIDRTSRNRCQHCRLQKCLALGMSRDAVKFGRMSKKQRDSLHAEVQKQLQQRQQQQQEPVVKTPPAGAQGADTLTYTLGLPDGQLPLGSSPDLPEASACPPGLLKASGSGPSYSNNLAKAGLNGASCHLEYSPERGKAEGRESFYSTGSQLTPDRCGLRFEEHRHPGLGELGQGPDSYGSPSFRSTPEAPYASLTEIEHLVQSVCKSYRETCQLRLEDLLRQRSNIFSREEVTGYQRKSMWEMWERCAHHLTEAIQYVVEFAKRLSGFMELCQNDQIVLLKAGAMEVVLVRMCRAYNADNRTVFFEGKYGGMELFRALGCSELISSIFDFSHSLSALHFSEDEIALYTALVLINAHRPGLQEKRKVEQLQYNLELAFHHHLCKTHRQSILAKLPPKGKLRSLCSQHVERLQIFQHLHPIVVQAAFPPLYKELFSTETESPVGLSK
Method in brief: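 Luminescence (One-Glo, 30 min RT) measured 16 h after compound addition and doxycycline induction at 37C. Reporter: RORE-luciferase under TET-inducible ROR-gamma in CHO cells.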

[7] = qHTS assay for small molecule agonists of the antioxidant response element (ARE) signaling pathway measured by Nrf2-dependant transcriptional activity (AID 720636; active means well fitted curve in the direction sought with a large enough effect in the repeat runs; an effect the other way counts as inactive or inconclusive)
Method in brief: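 Quantitative HTS format in HepG2 cells stably expressing an ARE-luciferase reporter; 16 hr compound treatment at 37 C, luciferase signal detected with ONE-Glo.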

[8] = qHTS for Inhibitors of Ubiquitin-specific Protease USP2a Using CHOP2 as the Reporter: K633 Counterscreen (AID 652168); further: series mostly up to about 57 µM
Method in brief: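 Detection-system control: fluorescence of K48-linked DiUb-4IQF substrate (100 nM as added) tracked over time, Ex 525/Em 598, with pinned compounds and no enzyme, in pH 8 Tris buffer containing beta-mercaptoethanol and 0.05% Chaps.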

[9] = qHTS for Inhibitors of Ubiquitin-specific Protease USP2a Using CHOP2 as the Reporter: Cytotox Assay (AID 652170);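 further: HCT116 human colon cancer cells at 600 per well; series mostly up to about 46 µM; nearly all actives have a fitted effect of over 70% in size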
Text: Homeostasis of cellular proteins is maintained through a combination of synthesis and degradation. The pathway that accounts for the majority of protein degradation is the ubiquitin-proteasomal pathway. Ubiquitin (Ub) is highly conserved in all cells and the generation of a multi-Ub chain typically targets proteins for degradation by the proteasome. However, ubiquitination is highly reversible and dynamic. Deubiquitination, the reverse process, is catalyzed through the action of enzymes referred to as isopeptidases or deubiquitinating enzymes (DUBs). This group of enzymes is collectively responsible for maintaining adequate pools of free ubiquitin and regulating the ubiquitination status of cellular proteins. The class of DUBs referred to as the ubiquitin-specific proteases (USP) family functions endoproteolytically to cleave Ub chains from a wide range of protein substrates. […] This assays monitors cell proliferation by quantitating the amount of ATP present by luciferase, which in the presence of ATP converts pro-luciferin into the luminescent luciferin product. A compound that inhibits cell proliferation would result in a decrease in luminescence. […]
5 uL of HCT116 (600 cells/well) were plated into a 1536 well plate and then incubated for 6 hr at 37 deg C, 5% CO2. […] Then, 3 uL of Cell Titer Glo is added, the plate is left at RT for 10 min, before luminescence is detected using the ViewLux.

[10] = target: Ubiquitin carboxyl-terminal hydrolase 2 (Homo sapiens) (UniProt O75604); assay: qHTS for Inhibitors of Ubiquitin-specific Protease USP2a Using CHOP2 as the Reporter: K484 Substrate (AID 652173);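 further: cleavage of internally quenched K48 di-ubiquitin substrate measured as rising fluorescence over time; nearly all actives have a fitted effect of over 70% in size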
Ubiquitin carboxyl-terminal hydrolase 2 (Homo sapiens), sequence (O75604 whole entry, looked up): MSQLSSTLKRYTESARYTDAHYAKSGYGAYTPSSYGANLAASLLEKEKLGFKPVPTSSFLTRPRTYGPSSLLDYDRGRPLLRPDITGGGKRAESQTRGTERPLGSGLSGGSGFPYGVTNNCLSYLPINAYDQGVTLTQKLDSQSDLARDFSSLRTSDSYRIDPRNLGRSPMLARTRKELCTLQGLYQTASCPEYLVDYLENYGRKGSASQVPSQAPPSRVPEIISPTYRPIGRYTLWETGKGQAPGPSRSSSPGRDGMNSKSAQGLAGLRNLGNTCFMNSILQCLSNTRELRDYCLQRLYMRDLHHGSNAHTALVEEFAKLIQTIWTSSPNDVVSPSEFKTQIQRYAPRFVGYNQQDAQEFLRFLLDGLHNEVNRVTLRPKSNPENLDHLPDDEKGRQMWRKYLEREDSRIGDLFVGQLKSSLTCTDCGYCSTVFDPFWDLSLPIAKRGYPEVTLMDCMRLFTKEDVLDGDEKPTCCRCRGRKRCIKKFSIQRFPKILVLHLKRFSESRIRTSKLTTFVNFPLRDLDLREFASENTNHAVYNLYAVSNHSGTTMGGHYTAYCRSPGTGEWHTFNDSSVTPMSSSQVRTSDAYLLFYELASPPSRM
Method in brief: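 Kinetic fluorescence (Ex 525/Em 598) tracked cleavage of an internally quenched K48 di-ubiquitin substrate, added as a 100 nM solution. The enzyme was added as a 5 nM USP2 solution before compound pinning, with no-enzyme controls. Buffer: Tris pH 8, beta-mercaptoethanol, CHAPS.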

In the case of `COc1ccccc1N1CCN(CCN2C(=O)CC3(CCCC3)CC2=O)CC1`, the outcome [1] is reported as “inactive”, the outcome [2] is reported as “inactive” and the outcome [3] is reported as “inactive”.

With `CN1CCC(Nc2ncc3ncnc(Nc4ccc(F)c(Cl)c4)c3n2)CC1` the Potency [4] was 3.45 µM (active) and the outcome [5] was “inactive”.

For `CN(C)c1cc2c(Nc3ccc4c(cnn4Cc4ccccc4)c3)ncnc2cn1`, the Potency [4] was 0.207 µM (active), the outcome [5] was “inactive” and the outcome [1] was “inactive”.

With `CC(C)C(C)(C)C(C)(C)C(C)(C)S` the Potency [6] was “inactive” and the outcome [7] was “inactive”.

With `O=C1NC(c2cccc([N+](=O)[O-])c2)=CCN1c1ccccc1O` the outcome [1] was “inactive”, the outcome [2] was “inactive” and the outcome [3] was “inactive”.

With `COc1cccc2c1[C@@H]1CN(CCCCn3c(=O)[nH]c4c(sc5ncc(-c6ccccc6)nc54)c3=O)C[C@@H]1CO2` the outcome [1] was “inactive”, the outcome [2] was “inactive” and the outcome [3] was “inactive”.

With `C1=CC2C3C=CC(C3)C2C1` (stereo not drawn) the Potency [6] was “inactive” and the outcome [7] was “inactive”.

With `COC(=O)C1=CO[C@@H](O)[C@@H]2C(CO)=CC[C@H]12` the outcome [1] was “inactive”, the outcome [2] was “inactive” and the outcome [3] was “inactive”.

In the case of `O=C(Oc1ccccc1)c1ccccc1O`, the Potency [6] is reported as “inactive” and the outcome [7] is reported as “inactive”.

In the case of `CC(=O)OC/C=C(C)/C=C/C=C(C)/C=C/C1=C(C)CCCC1(C)C`, the Potency [6] is reported as “inactive”.

In the case of `CC(=O)Nc1ccc(S(=O)(=O)Nc2cc(C)on2)cc1`, the outcome [8] is reported as “inactive”, the outcome [9] is reported as “inactive” and the outcome [10] is reported as “inactive”.

For `CCCCC(CC)COC(=O)c1ccccc1C(=O)O` (stereo not drawn), the Potency [6] was “inactive” and the outcome [7] was “inactive”.

With `Cn1cnc2c(NCc3ccccc3)nc(NCCO)nc21` the outcome [1] was “inactive”, the outcome [2] was “inactive” and the outcome [3] was “inactive”.

With `O=C1NC(=O)/C(=C/c2ccc3c(c2)OC(F)(F)O3)S1` the outcome [1] was “inactive” and the outcome [2] was “inactive”.

In the case of `O=C(NO)c1ccccc1`, the Potency [6] is reported as “inactive” and the outcome [7] is reported as “inactive”.

With `C[C@@H](O[C@H]1OCCN(Cc2n[nH]c(=O)[nH]2)[C@H]1c1ccc(F)cc1)c1cc(C(F)(F)F)cc(C(F)(F)F)c1` the Potency [4] was “inactive” and the outcome [5] was “inactive”.

With `CC(C)(C)c1ccc(O)c(O)c1` the Potency [6] was 59.6 µM (active) and the outcome [7] was “inactive”.

For `CCCC(=O)c1cc(O)c(O)cc1O`, the Potency [6] was “inactive” and the outcome [7] was “inactive”.

With `c1ccc2occc2c1` the Potency [6] was “inactive”.

For `COc1cc(C=O)ccc1O`, the Potency [6] was “inactive” and the outcome [7] was “inactive”.

In the case of `NC(N)=NCCCCN=C(N)N`, the outcome [1] is reported as “inactive”, the outcome [2] is reported as “inactive” and the outcome [3] is reported as “inactive”.

With `Oc1ccccc1` the Potency [6] was “inactive” and the outcome [7] was “inactive”.

With `COC(=O)c1c(Cl)c(Cl)c(C(=O)OC)c(Cl)c1Cl` the outcome [7] was “inactive”.

For `Cc1nn(-c2ccccc2)c(C)c1/C=N/N1CCN(Cc2ccccc2)CC1`, the outcome [1] was “inactive”, the outcome [2] was “inactive” and the outcome [3] was “inactive”.

In the case of `OCc1c[nH]c2ccccc12`, the outcome [7] is reported as “inactive”.

For `CC(C)N(CCC(=O)c1ccc2ccccc2c1)Cc1ccccc1`, the outcome [1] was “inactive”, the outcome [2] was “inactive” and the outcome [3] was “inactive”.

For `CN1C(=O)c2ccccc2C1=O`, the outcome [7] was “inactive”.

With `Nc1c2ccccc2nc2ccccc12` the outcome [7] was “inactive”.

For `Cc1ccc(O)cc1`, the outcome [7] was “inactive”.

With `Brc1ccc([C@H]2CN3CCSC3=N2)cc1` the outcome [1] was “inactive”, the outcome [2] was “inactive” and the outcome [3] was “inactive”.

For `C[N+](C)(C)CCO`, the outcome [1] was “inactive”, the outcome [2] was “inactive” and the outcome [3] was “inactive”.

For `O=C(Nc1ccc(Cl)cc1)Nc1ccc(Cl)c(Cl)c1`, the outcome [7] was “inactive”.

In the case of `Cc1cc(C(C)(C)C)c(O)c(C(C)(C)C)c1`, the outcome [7] is reported as “inactive”.

In the case of `N[C@@H](Cn1ccc(=O)c(O)c1)C(=O)O`, the outcome [1] is reported as “inactive”, the outcome [2] is reported as “inactive” and the outcome [3] is reported as “inactive”.

In the case of `CC(C)(c1ccc(O)cc1)c1ccc(O)cc1`, the outcome [7] is reported as “inactive”.

With `Nc1ncnc2n[nH]c(Nc3ccc(F)cc3)c12` the outcome [1] was “inactive”, the outcome [2] was “inactive” and the outcome [3] was “inactive”.

For `O=C(c1ccccc1)c1ccccc1`, the outcome [7] was “inactive”.

In the case of `Clc1ccc2c(c1)N=C(N1CCNCC1)c1ccccc1N2`, the outcome [1] is reported as “inactive”, the outcome [2] is reported as “inactive” and the outcome [3] is reported as “inactive”.

For `Brc1ccccc1-c1ccccc1`, the outcome [7] was “inactive”.

In the case of `Cc1ncc(CO)c(CO)c1O`, the outcome [7] is reported as “inactive”.

With `O=[N+]([O-])c1ccc(-c2nc(-c3ccc(F)cc3)c(-c3ccncc3)[nH]2)cc1` the outcome [1] was “inactive”, the outcome [2] was “inactive” and the outcome [3] was “inactive”.

In the case of `CCN(CC)CCOc1ccc(/C(=C(\Cl)c2ccccc2)c2ccccc2)cc1`, the outcome [7] is reported as “inactive”.

In the case of `OCCOCCN1CCN(C(c2ccccc2)c2ccc(Cl)cc2)CC1` (stereo not drawn), the outcome [7] is reported as “inactive”.

In the case of `CCCCCCCCCCCC[N+](C)(C)Cc1ccccc1`, the outcome [7] is reported as “inactive”.
